The results in this text go back to PubChem BioAssay (EPA / NIEHS).

Activity calls are given as the source filed them. Rule for the calls: active = hit-call score of the fitted dose curve at least 0.9, where 1 is the maximum; inactive = score below 0.9.

A short description of the test: APR_HepG2_NuclearSize_24hr: Apredica 24-hour HepG2 Assay for Nuclear Size (AID 2282907). The conditions noted are these: high-content imaging, actives raise or lower the signal. On the procedure: APR_HepG2_24hr is a cell-based, multiplexed-readout assay that uses HepG2, a human liver cell line, with measurements taken at 24 hours after chemical dosing in a 384-well plate.APR_HepG2_NuclearSize_24hr is one of 10 assay component(s) measured or calculated from the APR_HepG2_24hr assay. It is designed to make measurements of cell phenotype, a form of morphology reporter, as detected with fluorescence intensity signals by HCS Fluorescent Imaging technology.Data from the assay component APR_HepG2_NuclearSize_24hr was analyzed into 1 assay endpoint. This assay endpoint, APR_HepG2_NuclearSize_24hr, was analyzed with bidirectional fitting relative to DMSO as the negative control and baseline of activity. Using a type of morphology reporter, measures of all nuclear dna for gain or loss-of-signal activity can be used to understand the signaling at the nuclear-level. Furthermore, this assay endpoint can be referred to as a primary readout, because this assay has produced multiple assay endpoints where this one serves a signaling function. To generalize the intended target to other relatable targets, this assay endpoint is annotated to the cell morphology intended target family, where the subfamily is organelle conformation.
Cells were treated with dimethyl sulfoxide (DMSO) as a solvent control at a final concentration of 0.5% v/v or with compounds in DMSO with a resulting final DMSO concentration of 0.5% v/v. Compound treatment was done at concentrations of 0.39, 0.78, 1.56, 3.12, 6.24, 12.5, 25, 50, 100, and 200 uM in duplicate on each plate. Cells were treated with compounds for 1, 24, or 72 hr. Carbonyl […] m-chloro-phenylhydrazone (CCCP) and taxol were used as positive controls for mitochondrial function and cytoskeletal stability, respectively; DMSO served as the negative control for this experiment. Cells were fixed by the direct addition of 50 uL formaldehyde in Hank's Balanced Salt Solution (HBSS) to a final concentration of 3.7%. After incubation in the fixation medium for 30 min at room temperature (293-298 K), cells were rinsed twice with HBSS and treated with cell permeabilization buffer (16 uL of 0.5% Triton X-100) for 10 min at room temperature (293-298 K) before labeling. For mitochondrial membrane potential and mitochondrial measurements, pre-fixed cells were incubated with 50 uL of MitoTracker Red CMXRos (Invitrogen) at a concentration of 250 nM for 30 min before fixation. In the remaining cases, post-fixed cells were labeled by incubation with a multiplexed mixture of primary antibodies in HBSS for 60 min at room temperature (293-298 K) to detect immunoreactivity of c-Jun (1:500), phospho-histone H3 (1:100), phospho-histone H2A.x (1:200), p53 (1:400), alpha-tubulin (1:200) and Hoechst 33342 (2 ug/mL). Cells were labeled for multiplexed imaging on two separate plates: a) Hoechst 33342, MitoTracker Red, phospho-histone H3, and alpha-tubulin, and b) Hoechst 33342, phospho-histone H2A.x, and c-Jun. A final rinse with HBSS (50 uL) was performed before analysis. The primary and secondary antibodies for the proteins were phospho-histone H3 (rabbit anti-phospho-histone H3 and FITC-donkey anti-rabbit IgG), phospho-histone H2A.x (mouse anti-phospho-histone H2A.x and FITC-donkey anti-mouse IgG), c-Jun (rabbit anti-phospho-c-Jun and Cy3-donkey anti-rabbit IgG), p53 (sheep anti-p53 and Cy5-donkey anti-sheep IgG), alpha-tubulin (mouse anti-alpha-tubulin and Cy5-donkey anti-mouse IgG). These antibodies are available as the CellCiphr HepG2 assay kit (Millipore).Digital images of each well were captured using a Cellomics ArrayScan VTI (Thermo Scientific Cellomics) (0.8 NA objective, 0.63x optical coupler, and XF-93 filter set) at 20x magnification. The images were acquired using the autofocus feature of the ArrayScan instrument, which entails the following steps. First, the camera focuses on channel 1 (Hoechst 33342), where nuclei are identified. Second, a Z offset of 1 um is used for capturing mitochondria (MitoTracker Red). […]
Take `COS(=O)(=O)OC`: the molecule was called inactive.

Consider `Cc1cccc(C)c1N`, for which the molecule was classed as inactive.

As to `C[C@]12CCC(=O)C=C1CC[C@@H]1[C@@H]2CC[C@]2(C)C(=O)CC[C@@H]12`, the outcome was inactive.

For `Cc1ccccc1CO[C@@H]1C[C@@]2(C(C)C)CC[C@]1(C)O2`, the molecule was classed as inactive.

`Clc1ccc(C(c2ccccc2Cl)C(Cl)(Cl)Cl)cc1` (stereo not given): the molecule was called inactive.

As to `O=C(NC(=O)c1c(F)cccc1F)Nc1cc(Cl)c(OC(F)(F)C(F)F)c(Cl)c1`, the molecule was classed as inactive.

For `CCC(C)c1cc([N+](=O)[O-])cc([N+](=O)[O-])c1O` (stereo not given), the call was inactive.

In the case of `C1CC2OC2CC1C1CO1` (stereo not given), the molecule was called inactive.

As for `c1ccc(-c2ccccc2)cc1`, the outcome was inactive.

`ClC1=C(Cl)[C@]2(Cl)[C@@H]3[C@@H](Cl)[C@H]4O[C@H]4[C@@H]3C1(Cl)C2(Cl)Cl`: the molecule was called inactive.

Take `CCOP(=S)(OCC)SCSC(C)(C)C`: the outcome was inactive.

Consider `O=C(NC(=O)c1cc(F)c(F)cc1Cl)Nc1cc(F)ccc1N1CCC(C(=O)O)CC1`, for which the molecule was classed as inactive.

Consider `CC#Cc1cc(C)nc(Nc2ccccc2)n1`, for which the result was inactive.

`CCC(=O)O[C@H]1CC[C@H]2[C@@H]3CCC4=CC(=O)CC[C@]4(C)[C@H]3CC[C@]12C`: the outcome was inactive.

On to `c1cc2ccc3cccc4ccc(c1)c2c34`, for which the molecule was called inactive.

Turning to `C=CC(=O)NCNC(=O)C=C`, the molecule was classed as inactive.

As to `Clc1ccc(Cl)cc1`, the result was inactive.

In the case of `O=NN(c1ccccc1)c1ccccc1`, the result was inactive.

In the case of `Cc1cc(O)ccc1Cl`, the outcome was inactive.

`CC(C)C(=O)OCC(C)(C)C(OC(=O)C(C)C)C(C)C` (stereo not given): the outcome was inactive.

For `Oc1ccc(Cl)cc1Cl`, the result was inactive.

On to `CC(C)(c1ccccc1)c1ccc(O)cc1`, for which the molecule was classed as inactive.

Take `ClC(Cl)=C(c1ccc(Cl)cc1)c1ccc(Cl)cc1`: the outcome was inactive.

Take `CC(C)(O)C(=O)Nc1ccc([N+](=O)[O-])c(C(F)(F)F)c1`: the molecule was called inactive.

Take `CCC(C)(CC)c1cc(NC(=O)c2c(OC)cccc2OC)on1`: the result was inactive.

As to `CCCCCCCCCc1ccc(O)cc1`, the call was inactive.

As for `CCOC(=O)C(O)(c1ccc(Cl)cc1)c1ccc(Cl)cc1`, the AC50 (as a rule, the concentration at which the activity in the assay is half-maximal) is 72.9 µM (active).

With `CCCCCCCCCC[N+](C)(C)CCCCCCCCCC`, the outcome was inactive.

Regarding `CN(C)CCO`, the molecule was called inactive.

Take `ClC1=C(Cl)[C@]2(Cl)[C@@H]3[C@@H]4C[C@@H]([C@H]5O[C@@H]45)[C@@H]3[C@@]1(Cl)C2(Cl)Cl`: the molecule was classed as inactive.

Take `C=CC(N)=O`: the molecule was called inactive.

Turning to `Cc1cc(-c2ccc(N)c(C)c2)ccc1N`, the result was inactive.

On to `CCC(C)(c1ccc(O)cc1)c1ccc(O)cc1`, for which the molecule was called inactive.

On to `O=C(O)C(F)(F)C(F)(F)C(F)(F)C(F)(F)C(F)(F)F`, for which the molecule was called inactive.

As to `O=C(N[C@H]1CN2CCC1CC2)c1cc2ccoc2cn1`, the result was inactive.

On to `Cc1ccc(O)c(C)c1`, for which the outcome was inactive.

As to `Cc1ccccc1[N+](=O)[O-]`, the molecule was classed as inactive.

Turning to `CCNc1nc(NC(C)C)nc(SC)n1`, the outcome was inactive.

For `NS(=O)(=O)C(F)(F)C(F)(F)C(F)(F)C(F)(F)C(F)(F)C(F)(F)C(F)(F)C(F)(F)F`, the outcome was inactive.

`CCCN(CCC)N=O`: the result was inactive.
